Source: PubChem BioAssay (The Scripps Research Institute Molecular Screening Center)
An excerpt weighted towards active compounds, which were near 2.3% of everything screened.
pPAFAH inh: inhibitors of human plasma PAF acetylhydrolase (pPAFAH); recombinant pPAFAH, FP-rhodamine probe fluorescence polarization; hit rate 1.5% among 330,000; AID 463082; Q13093; inhibition, % at 3.39 µM;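 active = inhibition above the mean inhibition across the screen plus 3 SD, cut at about 25% in these data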;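 also: inhibitors block binding of the rhodamine activity-based probe so polarization drops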
Target sequence (Q13093 whole entry, looked up): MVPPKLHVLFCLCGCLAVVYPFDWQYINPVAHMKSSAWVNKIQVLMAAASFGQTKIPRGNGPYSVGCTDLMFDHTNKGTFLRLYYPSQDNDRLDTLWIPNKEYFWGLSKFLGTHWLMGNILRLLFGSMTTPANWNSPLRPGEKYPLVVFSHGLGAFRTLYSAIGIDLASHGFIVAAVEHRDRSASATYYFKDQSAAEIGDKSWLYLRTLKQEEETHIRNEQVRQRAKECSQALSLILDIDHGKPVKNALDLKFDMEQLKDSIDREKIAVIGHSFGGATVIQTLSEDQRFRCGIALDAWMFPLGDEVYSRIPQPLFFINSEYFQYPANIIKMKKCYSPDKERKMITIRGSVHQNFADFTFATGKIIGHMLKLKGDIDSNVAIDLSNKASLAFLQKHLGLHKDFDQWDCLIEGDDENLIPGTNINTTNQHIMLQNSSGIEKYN
GSTO1 counter: counter-screen for RBBP9 inhibitors: inhibitors of human GSTO1 | P78417 | recombinant GSTO1, activity-based probe fluorescence polarization | inhibition, % at 5.96 µM | hit rate 1.1% among 300,000 | AID 1974;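 active = inhibition above the campaign mean inhibition plus 3 SD, cut at about 35% in these data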
Target sequence (P78417 whole entry, looked up): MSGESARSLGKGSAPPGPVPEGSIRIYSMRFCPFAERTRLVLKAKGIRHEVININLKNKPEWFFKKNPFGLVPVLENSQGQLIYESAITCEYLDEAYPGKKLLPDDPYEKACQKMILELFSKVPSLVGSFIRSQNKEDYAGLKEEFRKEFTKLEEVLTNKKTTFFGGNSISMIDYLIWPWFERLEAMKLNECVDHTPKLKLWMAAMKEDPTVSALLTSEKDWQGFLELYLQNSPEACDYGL
Fam108B counter: blocks mouse Fam108B hydrolase in RBBP9 counter-screen; recombinant Fam108B, FP-Rh probe fluorescence polarization; inhibition, % at 9.51 µM; hit rate 0.33% among 300,000; AID 1947;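 active = inhibition above the screen mean inhibition plus 3 SD, computed separately per campaign, cut at about 18% in these data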;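 also: inhibitors lower polarization as less probe binds the enzyme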
PAD4 inh: inhibitors of human PAD4. Q9UM07. recombinant PAD4, RCA probe fluorescence polarization. inhibition, % at 6.36 µM. hit rate 0.41% among 330,000. AID 485272;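 active = percent inhibition above a cutoff equal to the mean of all tested compounds plus 3 SD, cut at about 15% in these data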
PME-1 inh: blocks human protein phosphatase methylesterase 1 | Q9Y570 | recombinant PME-1, FP-Rh probe fluorescence polarization | inhibition, % at 5.9 µM | hit rate 0.53% among 320,000;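 active = inhibition above the campaign mean of all compounds plus 3 SD, cut at about 26% in these data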;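 also: competitive labeling of PME-1 active site by serine hydrolase directed probe; inhibitors block probe labeling so polarization falls and inhibition rises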
Fam108b inh conf: Fam108b (mouse) hydrolase inhibition, confirmation assay; shares compounds with Fam108B counter; recombinant Fam108b, FP-Rh probe fluorescence polarization; inhibition, % at 9.51 µM; hit rate 44% among 930; AID 1978;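 active = inhibition above a limit from the primary screen, the mean over all compounds plus 3 SD, cut at about 19% in these data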;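 also: inhibitors free the probe so polarization falls as inhibition rises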
Fam108b inh: mouse ABHD17B inhibition | AID 588649 | inhibition, % at 20 µM | hit rate 44% among 260 | recombinant Fam108b, gel-based ABPP, fluorophosphonate probe | shares compounds with Fam108B counter; in the data active = inhibition above about 40%
Numbers stand for hits.

Results for Cc1ccc(C)c(N2CC(C(=O)Nc3cc(C)on3)CC2=O)c1 (stereo unspecified) ?
pPAFAH inh: inactive; GSTO1 counter: inactive; Fam108B counter: inactive; PAD4 inh: inactive; PME-1 inh: inactive

How did O=C(c1cc2ncc(Br)cn2n1)N1CCN(C(=O)c2ccco2)CC1 do in these assays?
pPAFAH inh: inactive; GSTO1 counter: inactive; Fam108B counter: 19; PAD4 inh: inactive; PME-1 inh: inactive; Fam108b inh conf: inactive

How did CCN(CC)c1ccc(/C=C(/C#N)c2nc3ccccc3[nH]2)c(OC(C)C)c1 do in these assays?
pPAFAH inh: inactive; GSTO1 counter: inactive; Fam108B counter: 20; PAD4 inh: inactive; PME-1 inh: inactive; Fam108b inh conf: inactive

How did N=c1c(S(=O)(=O)c2ccc(Cl)cc2)cc2c(=O)n3ccccc3nc2n1Cc1ccco1 do in these assays?
pPAFAH inh: inactive; GSTO1 counter: inactive; Fam108B counter: inactive; PAD4 inh: inactive; PME-1 inh: inactive

What do the screens show for `O=S(=O)(c1ccc(Cl)cc1)N1CCCCCC1`?
pPAFAH inh: inactive; GSTO1 counter: inactive; Fam108B counter: inactive; PAD4 inh: inactive; PME-1 inh: inactive

Results for O=[N+]([O-])c1cc(Br)c(O)c(C=NNc2nnnn2-c2cccc3ccccc23)c1 ?
Fam108b inh: inactive

Results for Cc1[nH]c2ccccc2c1/C=N/Nc1nc(Nc2ccc(F)cc2)nc(N2CCOCC2)n1 ?
pPAFAH inh: inactive; GSTO1 counter: inactive; Fam108B counter: 22; PAD4 inh: inactive; PME-1 inh: inactive; Fam108b inh conf: inactive

How did Cc1cc(C)c(NC(=O)CSc2nc3ncc(Br)cc3[nH]2)c(Cl)c1 do in these assays?
pPAFAH inh: inactive; GSTO1 counter: inactive; Fam108B counter: inactive; PAD4 inh: inactive; PME-1 inh: inactive

How did CCC1Sc2ccc(S(=O)(=O)CCC(=O)Nc3ccc(NC(C)=O)cc3)cc2NC1=O (stereo unspecified) do in these assays?
pPAFAH inh: inactive; GSTO1 counter: inactive; Fam108B counter: inactive; PAD4 inh: inactive; PME-1 inh: inactive

Results for CC1=NN(c2ccccc2)C(=O)/C1=C/C=C/C=C/N(C)C ?
pPAFAH inh: inactive; GSTO1 counter: inactive; Fam108B counter: inactive; PAD4 inh: inactive; PME-1 inh: inactive

What do the screens show for `CCC(C(=O)NCCc1ccc(OC)cc1OC)n1nc(C)n2c(cc3occc32)c1=O` (stereo unspecified)?
pPAFAH inh: inactive; GSTO1 counter: inactive; Fam108B counter: inactive; PAD4 inh: inactive; PME-1 inh: inactive

What do the screens show for `Cc1ccc(C)n1-c1cccc(C(=O)O)c1`?
pPAFAH inh: 63; GSTO1 counter: 53; Fam108B counter: 35; PAD4 inh: inactive; PME-1 inh: inactive; Fam108b inh conf: 43; Fam108b inh: inactive

What do the screens show for `O=C1c2ccccc2-c2onc3ccc(NCCCn4ccnc4)c1c23`?
pPAFAH inh: 105; GSTO1 counter: 105; Fam108B counter: 122; PAD4 inh: 106; PME-1 inh: 109; Fam108b inh conf: 150; Fam108b inh: 80

Results for COc1cc(OC)cc(C(=O)Oc2ccc(/C=N/Nc3nc4ccccc4s3)cc2OC)c1 ?
pPAFAH inh: inactive; GSTO1 counter: inactive; Fam108B counter: 26; PAD4 inh: inactive; PME-1 inh: 31; Fam108b inh conf: inactive

How did COc1ccc(C(=O)CC(c2ccccc2)S(=O)(=O)c2ccc(C)cc2)cc1 (stereo unspecified) do in these assays?
pPAFAH inh: inactive; GSTO1 counter: inactive; Fam108B counter: inactive; PAD4 inh: inactive; PME-1 inh: inactive

How did COc1cc(OC)cc(C(=O)NNC(=O)CCNS(=O)(=O)c2ccc(Br)cc2)c1 do in these assays?
pPAFAH inh: inactive; PAD4 inh: inactive

How did CCCN(CCC)CCCNC(=O)c1cn(C)c2ccc(S(=O)(=O)N(C)C3CCCCC3)cc2c1=O do in these assays?
pPAFAH inh: inactive; GSTO1 counter: inactive; Fam108B counter: inactive; PAD4 inh: inactive; PME-1 inh: inactive

How did c1ccc(CN=C2NN=C(c3cc4ccccc4o3)CS2)cc1 do in these assays?
pPAFAH inh: inactive; GSTO1 counter: inactive; Fam108B counter: inactive; PAD4 inh: inactive; PME-1 inh: inactive

How did O=C(CCN1C(=O)/C(=C/c2ccccc2)SC1=S)N1CCCCCC1 do in these assays?
pPAFAH inh: inactive; GSTO1 counter: inactive; Fam108B counter: inactive; PAD4 inh: inactive; PME-1 inh: inactive

How did CCCCN=C1NN=C(c2ccc3c(c2)OCCO3)CS1 do in these assays?
pPAFAH inh: inactive; GSTO1 counter: inactive; Fam108B counter: inactive; PAD4 inh: inactive; PME-1 inh: inactive

How did CCCC(=O)Nc1cc(OC)c(OC)cc1C(=O)O do in these assays?
pPAFAH inh: inactive; GSTO1 counter: inactive; Fam108B counter: inactive; PAD4 inh: inactive; PME-1 inh: inactive

Results for COc1cccc(C=NNc2nc(Nc3ccc([N+](=O)[O-])cc3)nc(N3CCCC3)n2)c1O ?
Fam108b inh: 90

Results for CCN(CC(=O)NCc1cccs1)c1ccc(S(=O)(=O)N2CCN(C)CC2)cn1 ?
pPAFAH inh: inactive; GSTO1 counter: inactive; Fam108B counter: inactive; PAD4 inh: inactive; PME-1 inh: inactive

What do the screens show for `COc1ccccc1Nc1ccc(NC(=O)c2cccc([N+](=O)[O-])c2C)cc1`?
pPAFAH inh: inactive; GSTO1 counter: inactive; Fam108B counter: 20; PAD4 inh: inactive; PME-1 inh: inactive; Fam108b inh conf: inactive

How did CCNc1nc(CN2CCOCC2)nc2sc3c(c12)CCC3 do in these assays?
pPAFAH inh: inactive; GSTO1 counter: inactive; Fam108B counter: inactive; PAD4 inh: inactive; PME-1 inh: inactive

What do the screens show for `COc1ccc2c(c1)C(=NNc1ccc(C(=O)O)cc1)c1cc(OC)ccc1-2`?
pPAFAH inh: 31; GSTO1 counter: inactive; Fam108B counter: 30; PAD4 inh: inactive; PME-1 inh: inactive; Fam108b inh conf: 30; Fam108b inh: inactive

Results for COc1ccc(NC(=O)Nc2ccc3c(c2)CC(=O)N([C@H](C)CO)C[C@@H](C)[C@H](CN(C)C(=O)Nc2ccccc2)O3)cc1 ?
pPAFAH inh: inactive; PAD4 inh: inactive

How did Cc1ccc2[nH]c(C(=O)O)c(-c3ccccc3)c2c1 do in these assays?
pPAFAH inh: inactive; GSTO1 counter: inactive; Fam108B counter: inactive; PAD4 inh: inactive; PME-1 inh: inactive

How did COc1cc2c(cc1NC(=O)Nc1cccc(C)c1)oc1ccccc12 do in these assays?
pPAFAH inh: inactive; GSTO1 counter: inactive; Fam108B counter: 22; PAD4 inh: inactive; PME-1 inh: 36; Fam108b inh conf: inactive

What do the screens show for `CC(C)(C)c1ccc(S(=O)(=O)NCC(=O)N2CCCC2)cc1`?
pPAFAH inh: inactive; GSTO1 counter: inactive; Fam108B counter: inactive; PAD4 inh: inactive; PME-1 inh: inactive

How did Nc1c(S(=O)(=O)c2cccc(Cl)c2)c2nc3ccccc3nc2n1/N=C/c1ccc(O)c(O)c1 do in these assays?
pPAFAH inh: 71; GSTO1 counter: inactive; Fam108B counter: 77; PAD4 inh: inactive; PME-1 inh: 51; Fam108b inh conf: 140
